# Assay results taken from the supplement of paper PMC10981050.
# Several values for one entry are separate records, joined by “and”; a condition that tells them apart may be missing. Equal entries are not always repeated. Structures can show the parent of a compound that is named as a salt.
# Experiments:
# Assay in all cases: cell viability relative to vehicle control; higher = less cytotoxic
# Details in all cases: 10 µM
# [1] = tested on: K562
# How it was run: (§1)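 Screening covered the Selleck bioactive, kinase and epigenetic probe libraries, less identity-inconsistent compounds, on CRISPR-edited mutant clones and isogenic wild-type clones of four leukaemia lines. Cells, at 2000 per well in 50 µL medium, received a single 10 µM acoustically dispensed dose. After 48 h the supernatant was removed and CellTiter-Glo luminescence was read. Viability was analysed in Genedata Screener as percent of the on-plate vehicle control.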
# [2] = tested on: MARIMO
# How it was run: as §1
# [3] = tested on: MOLM14
# How it was run: as §1
# [4] = tested on: OCI-AML2
# How it was run: as §1
SMILES,cell viability ([1]; SRSF2 genotype: SRSF2 P95H/wt),cell viability ([1]; SRSF2 genotype: SRSF2 wt/wt),cell viability ([2]; SRSF2 genotype: SRSF2 P95H/wt),cell viability ([2]; SRSF2 genotype: SRSF2 wt/wt),cell viability ([3]; SRSF2 genotype: SRSF2 P95H/wt),cell viability ([3]; SRSF2 genotype: SRSF2 wt/wt),cell viability ([4]; SRSF2 genotype: P95H/wt),cell viability ([4]; SRSF2 genotype: wt/wt)
CC(C(=O)O)C(=O)O [Methylmalonate],102%,100%,98.2%,110%,97%,103%,90.5%,107%
Nc1ncn([C@@H]2O[C@H](CO)[C@@H](O)[C@H]2O)c(=O)n1 [Azacitidine (Vidaza)],47.4% and 45.7%,52.2%,45.5%,52.8%,45.7%,40.3%,35.8%,34.3%
CNC1CCCN(c2c(F)cc3c(=O)c(C(=O)O)cn(C4CC4)c3c2OC)C1 (stereo not drawn) [Balofloxacin],104% and 108%,105%,107%,105%,107%,109%,106%,94.3%
"CC1(C)CCCC2(C)C1CCC1(C)OCCC12 (single isomer, unassigned; (-)) [(-)-Ambroxide]",94.6% and 94.5%,99.7%,97.9%,101%,95.9%,96.4%,98%,103%
CC(C)(CNC(=O)c1cccc(-c2noc(C(F)(F)F)n2)c1)c1coc(-c2ccccc2)n1,89.2% and 87.4%,94.5%,82.1%,82.6%,91%,96%,52.5%,67.2%
CCCCC1=NC2(CCCC2)C(=O)N1Cc1ccc(-c2ccccc2-c2nnn[nH]2)cc1 [Irbesartan (Avapro)],85.5% and 88.8%,86.3%,88.7%,101%,90%,85.5%,95.7%,94.1%
Nc1ncnc2c1ncn2[C@@H]1O[C@H](CO)[C@@H](O)[C@H]1O [Adenosine (Adenocard)],113% and 107%,108%,104%,98.5%,104%,114%,102%,106%
C[C@@H](c1nc(-c2ccc(C#N)cc2)cs1)[C@](O)(Cn1cncn1)c1cc(F)ccc1F [Isavuconazole],45.7% and 47.6%,48.5%,39.3%,33%,44.8%,26%,38.7%,28%
NC(=O)c1cn(Cc2c(F)cccc2F)nn1 [Rufinamide (Banzel)],101% and 104%,106%,106%,108%,107%,107%,113%,103%
CCc1cc2c(cc1CC)CC(NC[C@H](O)c1ccc(O)c3[nH]c(=O)ccc13)C2 [Indacaterol Maleate],68.6% and 83.2%,75.8%,73.3%,77%,62%,71.2%,52.5%,60.1%
CC(C)OC(=O)CCC/C=C\C[C@@H]1[C@@H](/C=C/C(F)(F)COc2ccccc2)[C@H](O)C[C@@H]1O [Tafluprost],85.8% and 90.8%,92.1%,85%,96.2%,89.3%,97.7%,90.6%,95%
CN1C(=O)[C@@H](NC(=O)c2cc(Cc3ccccc3)on2)COc2ccccc21,105% and 100%,105%,98.9%,102%,110%,110%,99.6%,99.8%
C=CC(=O)Nc1cccc(C)c1Nc1ncc2cc(-c3c(Cl)c(OC)cc(OC)c3Cl)ccc2n1,29.7% and 25.7%,35.1%,47.6%,55.7%,6.84%,4.93%,6.53%,11.9%
C/C(O)=C(\C#N)C(=O)Nc1ccc(C(F)(F)F)cc1 [Teriflunomide],93.8% and 104%,91.6%,94.3%,98.5%,88.2%,93.9%,79.9%,87.1%
"Cc1cc(Nc2cc(N3CCN(C)CC3)nc(Sc3ccc(NC(=O)C4CC4)cc3)n2)n[nH]1 [VX-680 (MK-0457, Tozasertib)]",16.4% and 18.7%,14.8%,53.6%,38%,6.03%,9.53%,14.4%,19.3%
Oc1cccc(O)c1O [Pyrogallol],96.9% and 103%,102%,108%,104%,102%,104%,102%,112%
CCOC(=O)c1c(CSc2ccccc2)n(C)c2cc(Br)c(O)c(CN(C)C)c12 [Arbidol HCl],50.6% and 70.1%,61.6%,48%,54.8%,47.8%,32.9%,53.5%,43.8%
CC(=O)OCC(=O)[C@H]1CC[C@H]2[C@@H]3CCC4=CC(=O)CC[C@]4(C)[C@H]3CC[C@]12C [Deoxycorticosterone acetate],91.4% and 91.9%,98.4%,89.8%,99%,89%,96.2%,86.1%,76.2%
O=C(O)c1ccc(C=C2SC(=S)N(c3cccc(C(F)(F)F)c3)C2=O)cc1,94.1% and 97.2%,95.1%,94.3%,105%,90.2%,99.7%,95.5%,97.9%
CC1(C)CCC2(C(=O)O)CCC3=C(CCC4C3(C)CCC3C4(C)CC(O)C(O)C3(C)C(=O)O)C2C1 (stereo not drawn) [Polygalic acid],86.1% and 86.3%,82%,89.8%,92%,87.7%,87.9%,83.1%,95.3%
Cc1ccnc(NS(=O)(=O)c2ccc(N)cc2)n1 [Sulfamerazine],99.9% and 106%,101%,105%,104%,99.7%,107%,107%,89.9%

SMILES,cell viability ([1]; SRSF2 genotype: SRSF2 P95H/wt),cell viability ([1]; SRSF2 genotype: SRSF2 wt/wt),cell viability ([2]; SRSF2 genotype: SRSF2 P95H/wt),cell viability ([2]; SRSF2 genotype: SRSF2 wt/wt),cell viability ([3]; SRSF2 genotype: SRSF2 P95H/wt),cell viability ([3]; SRSF2 genotype: SRSF2 wt/wt),cell viability ([4]; SRSF2 genotype: P95H/wt),cell viability ([4]; SRSF2 genotype: wt/wt)
CN1CCc2cc(Nc3ncc(C4CC4)c(NCCCNC(=O)C4CCC4)n3)ccc2C1,34.8% and 33.1%,55.2%,3.21%,1.31%,0.63%,0.39%,1.22%,4.15%
Cc1cccc(Oc2cnc(=O)[nH]c2)c1,97.7% and 96%,99.4%,94.2%,97%,100%,97.4%,103%,101%
CNCc1ccc(-c2[nH]c3cc(F)cc4c3c2CCNC4=O)cc1,94% and 103%,97.8%,84.7%,86.7%,50%,29.4%,44.2%,55.8%
O=C(Oc1coc(CSc2ncccn2)cc1=O)c1ccc([N+](=O)[O-])cc1,88.1% and 95.5%,100%,98.3%,98.7%,96.5%,97.4%,97.9%,81.8%
Fc1ccc(Cn2c(Cl)nc3ccccc32)cc1 [2-Chloro-1-(4-fluorobenzyl)benzimidazole],77.4% and 80.8%,86.5%,64.6%,64.5%,77.2%,84%,28.5%,36.5%
CCOc1ccc(NC(C)=O)cc1 [Phenacetin],98.6% and 97.2%,91.5%,89.6%,92.5%,98.4%,95.8%,88.3%,93.4%
O=c1cc(-c2ccc(O)cc2)oc2cc(O)c(O)c(O)c12 [Scutellarein],92% and 86.2%,95%,102%,91.3%,107%,103%,102%,97%
COc1ccc(CCCOC(Cn2ccnc2)c2ccc(OC)cc2)cc1 (stereo not drawn),16.1% and 28.8%,28.9%,13.8%,14.8%,19.7%,4.26%,14.6%,18.9%
Cn1ncc(Cl)c1-c1cc(C(=O)N[C@H](CN)Cc2cccc(F)c2)sc1Cl,49.3% and 45.9%,51%,67.5%,63.7%,34.9%,37.3%,33.6%,48.6%
OCc1ccc(O)cc1 [4-Hydroxybenzyl alcohol],108% and 106%,111%,98%,112%,108%,109%,111%,95.3%
COC(=O)c1c2c(c3ccccc3c1O)OC(C)(C)C=C2 [Rubimaillin],86.1% and 90%,79.6%,20%,39.7%,2.68%,3.56%,28.1%,41.4%
C[C@@H]1C(=O)O[C@H](C)[C@H]1C[C@@H](O)[C@](C)(O)[C@H]1CC[C@@]2(O)C3=CC(=O)[C@@H]4C[C@@H](O)[C@@H](O)C[C@]4(C)[C@H]3CC[C@]12C [Cyasterone],105% and 98%,105%,95.2%,98.3%,114%,105%,105%,98.2%
COc1ncc(-c2cc(-c3ncc(CN4C[C@@H](C)O[C@@H](C)C4)o3)c3cn[nH]c3c2)cc1NS(C)(=O)=O,53.5% and 58.5%,61.2%,42.6%,37.1%,23.5%,27.3%,13.1%,25.8%
CCCCCOc1ccccc1/C(=C\SC)n1ccnc1 [Neticonazole Hydrochloride],66.4% and 59.1%,68.9%,45.7%,39%,59.7%,54.8%,25.7%,26%
O=C(O)Cc1cccc2ccccc12 [1-Naphthaleneacetic acid],98% and 100%,98.1%,95.7%,98.3%,106%,97.5%,104%,97.4%
COc1c(O)c(C)cc2c1C(=O)c1c(O)cccc1C2=O [Obtusifolin],103% and 105%,107%,109%,105%,111%,105%,98.6%,92.6%
COc1ccc(CCC(=O)c2c(O)cc(O[C@@H]3O[C@H](CO)[C@@H](O)[C@H](O)[C@H]3O[C@@H]3O[C@@H](C)[C@H](O)[C@@H](O)[C@H]3O)cc2O)cc1O [Neohesperidin dihydrochalcone (Nhdc)],107% and 83.6%,84.9%,82.7%,90.5%,82.3%,86.8%,89.6%,84.9%
CC(=O)Nc1ccc(OC(=O)c2ccccc2OC(C)=O)cc1 [Benorylate],102%,98.9%,104%,100%,104%,101%,107%,108%
COc1cc2c(cc1O)[C@@H](Cc1ccc(O)c(Oc3ccc(C[C@@H]4c5cc(OC)c(OC)cc5CCN4C)cc3)c1)N(C)CC2 [Daurisoline],30.5% and 37.4%,15.9%,3.28%,9.42%,1.06%,0.83%,1.65%,1.01%
O=C(/C=C\n1cnc(-c2cc(C(F)(F)F)cc(C(F)(F)F)c2)n1)NNc1ccccn1 [Verdinexor (KPT-335)],11.8% and 21.6%,14.7%,24.4%,22.1%,2.16%,1.01%,4.7%,9.56%
